These results are taken from PubChem BioAssay (EPA / NIEHS).

Active and inactive are the calls of the source. The calls were made as follows: active = hit-call score of the fitted dose curve at least 0.9, where 1 is the maximum; inactive = score below 0.9.

The term AC50 denotes the concentration giving half of the maximal activity seen.

A short description of the assay: ATG_AP_1_CIS: Attagene CIS-FACTORIAL HepG2 Assay for human Activator Protein 1 (AP-1) (AID 2282931). To be noted: HepG2 Attagene cis-factorial AP-1 reporter mRNA; actives raise or lower the signal. Summed up: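 Endogenous transcription-factor activity in human HepG2 liver cells is read through a cis-promoter reporter transcript, sampled 24 h after dosing. Detection uses RT-PCR with capillary electrophoresis; values come from bidirectional fitting relative to DMSO.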
Consider `CCOC(=O)CC(C)O` (stereo not drawn), for which the compound was classed as inactive.
As for `CCCC(=O)OCCc1ccccc1`, the compound was called inactive.
Regarding `CC1(C)O[C@@H]2[C@@H](CO[C@@]3(COS(N)(=O)=O)OC(C)(C)O[C@@H]23)O1`, the outcome was inactive.
`[Cl][Au]([Cl])[Cl]`: the AC50 is 72.6 µM (active).
`CCCCCC(C=O)=Cc1ccccc1`: the compound was classed as inactive.
Same read-out and setting: the value for `C=CC(C)C#N` (stereo not drawn) was “inactive”; that for `C[C@H]1O[C@@H](O[C@H]2[C@@H](O)C[C@H](O[C@H]3[C@@H](O)C[C@H](O[C@H]4CC[C@@]5(C)[C@H](CC[C@@H]6[C@@H]5C[C@@H](O)[C@]5(C)[C@@H](C7=CC(=O)OC7)CC[C@]65O)C4)O[C@@H]3C)O[C@@H]2C)C[C@H](O)[C@@H]1O` was “inactive”.
As for `ClC(c1ccccc1)(c1ccccc1)c1ccccc1`, the outcome was inactive.
`O=c1c(O)c(-c2ccc(O)cc2)oc2cc(O)cc(O)c12`: the compound was classed as inactive.
On the same count and under the same terms, the value for `CN1CCOCC1` was “inactive”; that for `CC/C=C\CC/C=C/CO` was “inactive”.
With `CS(=O)(=O)c1ccc(C2=C(c3ccccc3)C(=O)OC2)cc1`, the call was inactive.
For the compound `CC1C2CC(CC2C2CCCC(O)C2)C1(C)C` (stereo not drawn), the result was inactive.
`COC(=O)Nc1ccc(Cl)c(Cl)c1`: the AC50 is 172 µM (active).
On to `CC(O)C1CCCCC1` (stereo not drawn), for which the result was inactive.
The same measure, in the same setting: the result for `Oc1c(Cl)cc(Cl)c(Cl)c1Cc1c(O)c(Cl)cc(Cl)c1Cl` reads “inactive”; that for `N#Cc1ccc(CC(=O)c2cccc(C(F)(F)F)c2)cc1`, “inactive”.
On to `COS(=O)(=O)O`, for which the call was inactive.
As to `CCCCCCOC(=O)CCC`, the compound was called inactive.
Consider `COC(C)(C)CCCC(C)CC=O` (stereo not drawn), for which the result was inactive.
Take `CSCCC=O`: the outcome was inactive.
In the case of `Brc1ccc(Br)c(Br)c1`, the result was inactive.
With `Cc1cc(C)nc(NS(=O)(=O)c2ccc(N)cc2)n1`, the call was inactive.
With `CCOCCOCCOCC`, the compound was called inactive.
In the case of `C=C1C[C@]23C[C@@]1(O)CC[C@H]2[C@@]12C=C[C@H](O)[C@@](C)(C(=O)O1)[C@H]2[C@@H]3C(=O)O`, the outcome was inactive.
For `OCc1cccc(Oc2ccccc2)c1`, the compound was classed as inactive.
For the compound `C=CCN(CC=C)CC=C`, the compound was called inactive.
On to `CC(C)(N=C=O)c1cccc(C(C)(C)N=C=O)c1`, for which the outcome was inactive.
Regarding `C[Si]1(C)O[Si](C)(C)O[Si](C)(C)O1`, the call was inactive.
Consider `CCOc1ccccc1O`, for which the compound was called inactive.
For the compound `Cc1cc(=O)oc2cc(N(C)C)ccc12`, the call was inactive.
Turning to `CCCCOCC`, the compound was classed as inactive.
Regarding `C1CCCCC1`, the result was inactive.
`CC1=CC[C@@]23C[C@@H]1C(C)(C)[C@@H]2CC[C@H]3C`: the result was inactive.
For `O=C1NC2NC(=O)NC2N1` (stereo not drawn), the result was inactive.
Consider `Nc1ccc(NCCO)c([N+](=O)[O-])c1`, for which the compound was called inactive.
Turning to `CC(C)(CO)[C@@H](O)C(=O)NCCC(=O)O`, the outcome was inactive.
As for `C[Si](C)(C)O[Si](C)(C)C`, the call was inactive.
